Molecules are shown by their SMILES. A number with no mark means an inactive call. The call rests on the fitted dose curve; in most records, active means well fitted inhibition curve with a large enough effect in the repeat runs (not every such curve was filed as active); inconclusive means weak or mixed curves; inactive means flat fitted curve, though single readings scatter.
On the % scale 0 is the no-effect control and ±100 the full control effect.

Thyrotropin-releasing hormone receptor (Homo sapiens), sequence (P34981 whole entry, looked up): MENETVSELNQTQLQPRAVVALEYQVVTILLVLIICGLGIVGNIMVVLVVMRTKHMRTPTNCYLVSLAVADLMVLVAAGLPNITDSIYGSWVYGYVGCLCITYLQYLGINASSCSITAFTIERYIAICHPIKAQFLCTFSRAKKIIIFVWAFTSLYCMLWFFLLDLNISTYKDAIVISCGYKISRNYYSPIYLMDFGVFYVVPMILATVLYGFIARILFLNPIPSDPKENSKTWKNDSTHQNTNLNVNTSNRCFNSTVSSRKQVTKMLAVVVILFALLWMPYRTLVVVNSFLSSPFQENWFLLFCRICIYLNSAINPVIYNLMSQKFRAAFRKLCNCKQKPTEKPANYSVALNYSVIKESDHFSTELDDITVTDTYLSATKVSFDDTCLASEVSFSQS

This test has as its target Thyrotropin-releasing hormone receptor (Homo sapiens) (UniProt P34981). Briefly: qHTS assay to identify small molecule antagonists of the thyrotropin-releasing hormone receptor (TRHR) signaling pathway (AID 1346877). To be noted: TRHR-HEK293, TRH-induced calcium fluorescence, antagonist mode; series mostly up to 51.3 µM; activity, negative = inhibition: at the top concentration. A digest of the protocol: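 Antagonist mode: after a 5 min room-temperature compound exposure, cells were stimulated with 1 nM (final) TRH. Dye-loaded TRHR-HEK293 cells were used, and calcium-dependent fluorescence was followed for 3 min, with 15-point titrations run in triplicate.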
(In qHTS, concentration-response curves come from the screen itself.)
Take `CO[C@@H]1[C@@H](O[C@@H]2O[C@H](C)[C@@H](O[C@H]3C[C@@](C)(O)[C@@H](O)[C@H](C)O3)[C@H](N(C)C)[C@H]2O)[C@@H](CC=O)C[C@@H](C)[C@@H](O[C@@H]2CC[C@H](N(C)C)[C@@H](C)O2)/C=C/C=C/C[C@@H](C)OC(=O)C[C@H]1OC(C)=O`: the “activity, negative = inhibition” value is 3.91% [at 23.6 µM]. The figure for `Oc1ccc(CCNCCCCCCNCCc2ccccc2)cc1O` is -2.5% [at 23.6 µM]; for `C=C[Si](OCC)(OCC)OCC` it is 2.57%; for `Cc1cc(C)n(CO)n1` it is 1.05%. To `O=c1c2ccccc2oc2ccccc12` belongs -5.91%; to `CCCCCCCCCCCCCCCCCCCl`, 0.326% [at 4.65 µM].

With `CC(=O)Nc1cccc(N)c1`, the “activity, negative = inhibition” value is 5.53%.

For the molecule `Cc1ccc(NC=O)c(C)c1`, the “activity, negative = inhibition” value was 0.766%. As for `Clc1nc2ccccc2nc1Cl`, the “activity, negative = inhibition” value is 0.962%. To `CC(=O)Oc1cccc2c1C(=O)c1c(OC(C)=O)cc(C(=O)O)cc1C2=O` belongs 2.04% [at 23.6 µM]; to `CC(=O)c1ccc(Cl)c(Cl)c1Cl`, 4.27%. The figure for `CCCCCCCCCC(C)C=O` (stereo unspecified) is -4.62%; for `CC(C)(Cc1c[nH]c2ccccc12)NCC(O)COc1ccccc1C#N` (stereo unspecified) it is 0.901% [at 23.6 µM].

On to `O=C(c1ccco1)N1CCNCC1`, for which the “activity, negative = inhibition” value is 1.53% [at 23.6 µM].

`CC(COc1ccccc1)NC(C)C(O)c1ccc(O)cc1` (stereo unspecified): the “activity, negative = inhibition” value was 2.34% [at 23.6 µM].

`CCc1cnc(C(=O)O)c(C(=O)O)c1`: the “activity, negative = inhibition” value is 6.31%. The figure for `CCOc1ccccc1O` is -3.95%; for `O=S(=O)(O)c1cc(Cl)c(Cl)cc1Cl` it is -0.847%; for `O=C(N[C@@H](Cc1ccccc1)[C@@H](O)C(=O)N1C[C@@H](O)[C@@H](O)C1)c1cc2cc(Cl)ccc2[nH]1` it is 5.4%. To `CCC(CC)C(=O)O` belongs 2.7%; to `CC[C@H](NC(C)C)[C@H](O)c1ccc(O)c2[nH]c(=O)ccc12`, 1.44% [at 23.6 µM].

For the origin of these results see PubChem BioAssay (Tox21).
